From PubChem BioAssay AID1159580 (chemical genetic matrix, 2015)
Several values for one entry are separate records, joined by “and”; a condition that tells them apart may be missing. Equal values may be shown once. Out of some 5,500 compounds screened, about 2,000 (36%) were called active. Another 18% or so got no clear call; they are omitted. Rule as the data show it: active = normalized growth mostly below about 0.91 (no sharp cut-off); inconclusive = no clear call, values can overlap the other calls; inactive = mostly above about 0.92. The list shows a part of the results.

Test: chemical genetic growth profiling, strain panel (AID 1159580);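 also: tested at 20 µM; growth read once vehicle control cultures reached saturation at 30 °C; 1 = growth at the plate median or of vehicle wells; lower values mean less growth of the strain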
Details: growth OD

Measured: normalized growth

Cc1cccc(C)c1OCC(C)N (stereo not drawn)
inactive: S. cerevisiae deletion strains, locus YKL009W, strain mrt4, stronger effect = lower value 0.972 | S. cerevisiae deletion strains, locus YKL068W, stronger effect = lower value 0.982 | S. cerevisiae deletion strains, locus YKL085W, strain MDH1 (second series), stronger effect = lower value 1.04 | S. cerevisiae deletion strains, locus YKL085W, strain MDH1, stronger effect = lower value 1.04 | S. cerevisiae deletion strains, locus YKL160W, strain elf1, stronger effect = lower value 1 | S. cerevisiae deletion strains, locus YKL190W, strain CNB1, stronger effect = lower value 0.996 | S. cerevisiae deletion strains, locus YKR001C, strain vps1, stronger effect = lower value 0.99 | S. cerevisiae deletion strains, locus YKR026C, strain gcn3, stronger effect = lower value 0.999 | S. cerevisiae deletion strains, locus YKR091W, strain srl3, stronger effect = lower value 1.01 | S. cerevisiae deletion strains, locus YLL001W, strain dnm1, stronger effect = lower value 1.02 | S. cerevisiae deletion strains, locus YLL026W, stronger effect = lower value 1.02 | S. cerevisiae deletion strains, locus YLL041C, strain sdh2, stronger effect = lower value 1.01 | S. cerevisiae deletion strains, locus YLR027C, strain aat2, stronger effect = lower value 1.01 | S. cerevisiae deletion strains, locus YLR039C, strain RIC1, stronger effect = lower value 1.02 | S. cerevisiae deletion strains, locus YLR058C, strain SHM2, stronger effect = lower value 0.998 | S. cerevisiae deletion strains, locus YLR102C, strain apc9, stronger effect = lower value 0.989 | S. cerevisiae deletion strains, locus YLR113W, strain HOG1, stronger effect = lower value 0.987 | S. cerevisiae deletion strains, locus YLR221C, strain rsa3, stronger effect = lower value 1 | S. cerevisiae deletion strains, locus YLR258W, strain gsy2, stronger effect = lower value 1.01 | S. cerevisiae deletion strains, locus YLR262C, strain YPT6 (second series), stronger effect = lower value 1.01 | S. cerevisiae deletion strains, locus YLR262C, strain YPT6, stronger effect = lower value 0.993 | S. cerevisiae deletion strains, locus YLR268W, strain sec22, stronger effect = lower value 0.993 | S. cerevisiae deletion strains, locus YLR320W, strain mms22, stronger effect = lower value 1.03 | S. cerevisiae deletion strains, locus YLR330W, strain CHS5, stronger effect = lower value 0.992 | S. cerevisiae deletion strains, locus YLR342W, strain FKS1 (second series), stronger effect = lower value 1.01 | S. cerevisiae deletion strains, locus YLR342W, strain FKS1, stronger effect = lower value 1.01 | S. cerevisiae deletion strains, locus YLR357W, strain rsc2, stronger effect = lower value 1.02 | S. cerevisiae deletion strains, locus YLR370C, strain arc18, stronger effect = lower value 1.01 | S. cerevisiae deletion strains, locus YLR371W, strain rom2, stronger effect = lower value 0.988 | S. cerevisiae deletion strains, locus YLR384C, strain iki3, stronger effect = lower value 1.01 | S. cerevisiae deletion strains, locus YLR418C, strain cdc73, stronger effect = lower value 1.03 | S. cerevisiae deletion strains, locus YML016C, strain PPZ1, stronger effect = lower value 0.995 | S. cerevisiae deletion strains, locus YML032C, strain rad52, stronger effect = lower value 1 | S. cerevisiae deletion strains, locus YML120C, strain ndi1, stronger effect = lower value 1 | S. cerevisiae deletion strains, locus YML124C, strain tub3, stronger effect = lower value 0.991 | S. cerevisiae deletion strains, locus YMR058W, strain fet3, stronger effect = lower value 1.02 | S. cerevisiae deletion strains, locus YMR078C, strain ctf18, stronger effect = lower value 0.986 | S. cerevisiae deletion strains, locus YMR125W, strain sto1, stronger effect = lower value 1.01 | S. cerevisiae deletion strains, locus YMR129W, stronger effect = lower value 0.994 | S. cerevisiae deletion strains, locus YMR205C, strain PFK2, stronger effect = lower value 1.03 | S. cerevisiae deletion strains, locus YMR223W, strain ubp8, stronger effect = lower value 1.01 | S. cerevisiae deletion strains, locus YMR231W, strain pep5, stronger effect = lower value 1.01 | S. cerevisiae deletion strains, locus YMR263W, strain SAP30, stronger effect = lower value 0.993 | S. cerevisiae deletion strains, locus YMR307W, strain GAS1, stronger effect = lower value 0.969 | S. cerevisiae deletion strains, locus YNL067W, strain RPL9B, stronger effect = lower value 1.01 | S. cerevisiae deletion strains, locus YNL071W, strain lat1, stronger effect = lower value 1.01 | S. cerevisiae deletion strains, locus YNL153C, strain GIM3, stronger effect = lower value 1.03 and 1 | S. cerevisiae deletion strains, locus YNL175C, strain NOP13, stronger effect = lower value 1 | S. cerevisiae deletion strains, locus YNL183C, strain NPR1, stronger effect = lower value 0.956 | S. cerevisiae deletion strains, locus YNL197C, strain WHI3, stronger effect = lower value 0.992 | S. cerevisiae deletion strains, locus YNL209W, strain ssb2, stronger effect = lower value 1.01 | S. cerevisiae deletion strains, locus YNL224C, strain SQS1, stronger effect = lower value 1 | S. cerevisiae deletion strains, locus YNL233W, strain BNI4, stronger effect = lower value 1.03 | S. cerevisiae deletion strains, locus YNL248C, strain rpa49, stronger effect = lower value 0.991 | S. cerevisiae deletion strains, locus YNL250W, strain rad50, stronger effect = lower value 0.987 | S. cerevisiae deletion strains, locus YNL271C, strain bni1, stronger effect = lower value 0.985 | S. cerevisiae deletion strains, locus YNL298W, strain CLA4, stronger effect = lower value 0.986 | S. cerevisiae deletion strains, locus YNL307C, strain MCK1, stronger effect = lower value 1.02 | S. cerevisiae deletion strains, locus YNL322C, strain KRE1 (second series), stronger effect = lower value 1 | S. cerevisiae deletion strains, locus YNL322C, strain KRE1, stronger effect = lower value 0.991 | S. cerevisiae deletion strains, locus YNR049C, strain mso1, stronger effect = lower value 1 | S. cerevisiae deletion strains, locus YNR052C, strain pop2, stronger effect = lower value 0.977 | S. cerevisiae deletion strains, locus YOL006C, strain TOP1, stronger effect = lower value 1.11 | S. cerevisiae deletion strains, locus YOL012C, strain htz1 1.19 | S. cerevisiae deletion strains, locus YOL147C, strain pex11, stronger effect = lower value 0.99 | S. cerevisiae deletion strains, locus YOR001W, strain rrp6, stronger effect = lower value 0.994 | S. cerevisiae deletion strains, locus YOR061W, strain CKA2, stronger effect = lower value 0.998 | S. cerevisiae deletion strains, locus YOR069W, strain VPS5, stronger effect = lower value 0.988 | S. cerevisiae deletion strains, locus YOR070C, strain gyp1, stronger effect = lower value 0.997 | S. cerevisiae deletion strains, locus YOR080W, strain dia2, stronger effect = lower value 1.01 | S. cerevisiae deletion strains, locus YOR083W, strain WHI5 (second series), stronger effect = lower value 1 | S. cerevisiae deletion strains, locus YOR083W, strain WHI5, stronger effect = lower value 0.993 | S. cerevisiae deletion strains, locus YOR106W, strain vam3, stronger effect = lower value 1.01 | S. cerevisiae deletion strains, locus YOR136W, strain idh2, stronger effect = lower value 0.987 | S. cerevisiae deletion strains, locus YOR144C, strain elg1, stronger effect = lower value 0.991 | S. cerevisiae deletion strains, locus YOR184W, strain ser1, stronger effect = lower value 1.03 | S. cerevisiae deletion strains, locus YOR231W, strain MKK1, stronger effect = lower value 0.999 | S. cerevisiae deletion strains, locus YOR265W, strain rbl2, stronger effect = lower value 1.01 | S. cerevisiae deletion strains, locus YOR270C, strain vph1, stronger effect = lower value 1.05 | S. cerevisiae deletion strains, locus YOR290C, strain snf2, stronger effect = lower value 1 | S. cerevisiae deletion strains, locus YOR316C, strain cot1, stronger effect = lower value 0.977 | S. cerevisiae deletion strains, locus YPL051W, strain arl3, stronger effect = lower value 1 | S. cerevisiae deletion strains, locus YPL078C, strain atp4, stronger effect = lower value 1 | S. cerevisiae deletion strains, locus YPL106C, strain sse1, stronger effect = lower value 1.02 | S. cerevisiae deletion strains, locus YPL240C, strain hsp82, stronger effect = lower value 1.01 | S. cerevisiae deletion strains, locus YPL241C, strain CIN2, stronger effect = lower value 0.995 | S. cerevisiae deletion strains, locus YPL256C, strain CLN2, stronger effect = lower value 0.998 | S. cerevisiae deletion strains, locus YPR119W, strain clb2, stronger effect = lower value 0.993 | S. cerevisiae deletion strains, locus YPR141C, strain kar3, stronger effect = lower value 0.983 | S. cerevisiae deletion strains, locus YPR163C, strain tif3, stronger effect = lower value 0.981 | S. cerevisiae deletion strains, locus YPR167C, strain met16, stronger effect = lower value 0.978 | S. cerevisiae deletion strains, strain wtn01, stronger effect = lower value 0.983 | S. cerevisiae strains, strain wild type, stronger effect = lower value 0.997
